The nature of test [1]: Caspase-3/7 induction in CHO-K1 cells by small molecules, qHTS cell viability counter screen (AID 1346979). Note: nearly all actives have a fitted effect of over 35% in size. The method in brief:
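Seeding: 1,500 CHO-K1 cells/well. Rest: 5hr, 37C. Treatment: compounds in DMSO, 16hr. Read: CellTiter-Fluor, 1hr, fluorescence.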

Test [2] is described as follows: Caspase-3/7 induction in CHO-K1 cells by small molecules, qHTS assay (AID 1346980). Note: nearly all actives have a fitted effect of over 15% in size. The method in brief:
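Wild-type cells were seeded at 1,500 per well and settled 5 hr at 37 C, 5% CO2, then exposed to DMSO-dissolved compounds for 17 hr. Caspase-Glo 3/7 reagent was added, and luminescence was read after 30min at room temperature.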
(In general: In qHTS, concentration-response curves come from the screen itself.)

Test [3] has as its target Nuclear receptor subfamily 1 group I member 2 (Homo sapiens) (UniProt O75469). In words: Human pregnane X receptor (PXR) small molecule agonists, qHTS assay (AID 1346982). Note: nearly all actives have a fitted effect of over 35% in size. The gist of the method:
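Compound-induced hPXR transactivation of a CYP3A4 luciferase reporter was scored in HepG2 PXR-Luc cells over 24 hr at 37 C, 5% CO2, by luminescence.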

Test [4] addresses Cytochrome P450 2D6 (Homo sapiens) (UniProt P10635). In words: Cytochrome P450 Family 2 Subfamily D Member 6 (CYP2D6) small molecule antagonists: luciferase reporter qHTS assay (AID 1671196). For activity change, negative = inhibition: series mostly up to about 120 µM. Note: nearly all actives have a fitted effect of over 50% in size. The gist of the method: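 Each well received CYP2D6 with its proluciferin substrate and chemical, sat 10 min, then got NADPH regeneration solution for 1 h at room temperature. Luminescence in RLU served as the activity measure.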
(In a reporter assay the amount or activity of a reporter protein is the signal.)

Test [5] concerns the target Cytochrome P450 2C19 (Homo sapiens) (UniProt P33261). In words: Cytochrome P450 Family 2 Subfamily C Member 19 (CYP2C19) small molecule antagonists: luciferase reporter qHTS assay (AID 1671197). For activity change, negative = inhibition: series mostly up to about 120 µM. Note: nearly all actives have a fitted effect of over 65% in size. The gist of the method:
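Compounds were tested on CYP2C19 activity via proluciferin conversion to luciferin. The 37C, 1 h reaction followed NADPH addition; detection reagent stopped it.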

Test [6] has as its target Cytochrome P450 2C9 (Homo sapiens) (UniProt P11712). In words: Cytochrome P450 Family 2 Subfamily C Member 9 (CYP2C9) small molecule antagonists: luciferase reporter qHTS assay (AID 1671198). For activity change, negative = inhibition: series mostly up to about 120 µM. Note: nearly all actives have a fitted effect of over 50% in size. The method in brief:
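CYP2C9 activity was measured with a P450-Glo proluciferin substrate. Enzyme–substrate mix was held with compound for 10 min at room temperature, then NADPH regeneration solution was added for 1 h at 37C. Luciferin product was read as luminescence.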

Test [7] addresses Voltage-gated inwardly rectifying potassium channel KCNH2 (Homo sapiens) (UniProt Q12809). In words: Human Ether-a-go-go-Related Gene (hERG) channel small molecule antagonists: fluorescence cell-based qHTS assay (AID 1671200).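 For activity change, negative = inhibition: hERG-expressing U2OS cells given a thallium stimulus after FluxOR II dye loading; series mostly up to about 77 µM.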 Note: nearly all actives have a fitted effect of over 50% in size. The method in brief:
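First, 1000 cells per well are seeded and cultured overnight at 37 C. Next, FluxOR II dye is loaded for 1 h at room temperature, protected from light. After 10 more minutes, stimulus is added and fluorescence is read.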
(The hERG channel carries a current that helps repolarise heart muscle cells.)

Test [8] deals with Cytochrome P450 1A2 (Homo sapiens) (UniProt P05177). In words: Cytochrome P450 Family 1 Subfamily A Member 2 (CYP1A2) small molecule antagonists: luciferase reporter qHTS assay (AID 1671199). For activity change, negative = inhibition: series mostly up to about 120 µM. Note: nearly all actives have a fitted effect of over 50% in size. The gist of the method: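 Enzymatic CYP1A2 assay, human, luminescent: 10 min compound–enzyme–substrate preincubation, 1 h NADPH-dependent turnover, 20 min detection step, room temperature throughout. Reduced light indicates lower CYP1A2 activity.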

The target of test [9] is Cytochrome P450 3A4 (Homo sapiens) (UniProt P08684). Description: Cytochrome P450 Family 3 Subfamily A Member 4 (CYP3A4) small molecule antagonists: luciferase reporter qHTS assay (AID 1671201). For activity change, negative = inhibition: series mostly up to about 120 µM. Note: nearly all actives have a fitted effect of over 50% in size. The method in brief: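 Enzyme and proluciferin substrate are mixed with test chemicals for 10 min, then NADPH regeneration system drives turnover for 1 h at room temperature. A detection reagent halts the reaction; luminescence after 20 min gives relative activity.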

Where “and” joins values, the source holds several entries; their conditions need not be identical. Equal values may be shown once. Values without a mark were called inactive. Results filed as inconclusive are left out. Calls of active or inactive are those of the source. Calls come from the whole dose curve; as a rule, active = well fitted curve in the direction sought with a large enough effect in the repeat runs; inconclusive = weak or mixed curves; inactive = no such curve, though single readings can be large; an effect the other way counts as inactive or inconclusive.
% is set by controls: 0 for no effect and ±100 for the full control effect; potency is the fitted concentration of half-maximal effect.

Voltage-gated inwardly rectifying potassium channel KCNH2 (Homo sapiens), sequence (Q12809 whole entry, looked up): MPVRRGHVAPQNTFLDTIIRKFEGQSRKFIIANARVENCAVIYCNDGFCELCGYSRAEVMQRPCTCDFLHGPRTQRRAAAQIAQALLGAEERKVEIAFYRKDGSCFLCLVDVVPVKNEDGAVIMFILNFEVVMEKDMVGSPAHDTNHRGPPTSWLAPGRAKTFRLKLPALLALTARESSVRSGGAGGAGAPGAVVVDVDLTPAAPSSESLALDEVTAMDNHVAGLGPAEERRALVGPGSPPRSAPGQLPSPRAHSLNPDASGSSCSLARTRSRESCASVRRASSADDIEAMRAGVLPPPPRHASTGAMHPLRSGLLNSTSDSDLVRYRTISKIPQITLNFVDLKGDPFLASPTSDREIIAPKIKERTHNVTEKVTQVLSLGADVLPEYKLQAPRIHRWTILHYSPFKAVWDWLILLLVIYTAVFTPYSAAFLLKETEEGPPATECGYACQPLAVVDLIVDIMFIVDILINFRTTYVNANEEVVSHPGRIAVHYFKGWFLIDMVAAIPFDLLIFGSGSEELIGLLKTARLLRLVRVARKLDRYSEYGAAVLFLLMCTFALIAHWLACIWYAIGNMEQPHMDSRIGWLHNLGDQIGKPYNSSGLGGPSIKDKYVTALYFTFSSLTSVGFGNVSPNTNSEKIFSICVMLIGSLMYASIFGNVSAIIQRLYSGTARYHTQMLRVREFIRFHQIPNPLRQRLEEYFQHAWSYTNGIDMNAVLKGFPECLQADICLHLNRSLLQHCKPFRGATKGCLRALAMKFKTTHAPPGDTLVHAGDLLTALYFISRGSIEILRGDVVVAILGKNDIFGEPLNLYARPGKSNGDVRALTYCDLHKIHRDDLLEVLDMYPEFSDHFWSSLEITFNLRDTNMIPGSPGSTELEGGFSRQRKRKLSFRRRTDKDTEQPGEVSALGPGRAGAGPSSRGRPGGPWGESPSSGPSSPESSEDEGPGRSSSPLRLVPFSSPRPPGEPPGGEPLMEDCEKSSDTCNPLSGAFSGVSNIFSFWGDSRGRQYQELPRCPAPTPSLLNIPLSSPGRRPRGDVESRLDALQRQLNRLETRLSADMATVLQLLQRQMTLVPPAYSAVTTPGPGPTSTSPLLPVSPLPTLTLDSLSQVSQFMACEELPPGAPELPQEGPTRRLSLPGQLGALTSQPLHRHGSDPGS
Nuclear receptor subfamily 1 group I member 2 (Homo sapiens), sequence (O75469 whole entry, looked up): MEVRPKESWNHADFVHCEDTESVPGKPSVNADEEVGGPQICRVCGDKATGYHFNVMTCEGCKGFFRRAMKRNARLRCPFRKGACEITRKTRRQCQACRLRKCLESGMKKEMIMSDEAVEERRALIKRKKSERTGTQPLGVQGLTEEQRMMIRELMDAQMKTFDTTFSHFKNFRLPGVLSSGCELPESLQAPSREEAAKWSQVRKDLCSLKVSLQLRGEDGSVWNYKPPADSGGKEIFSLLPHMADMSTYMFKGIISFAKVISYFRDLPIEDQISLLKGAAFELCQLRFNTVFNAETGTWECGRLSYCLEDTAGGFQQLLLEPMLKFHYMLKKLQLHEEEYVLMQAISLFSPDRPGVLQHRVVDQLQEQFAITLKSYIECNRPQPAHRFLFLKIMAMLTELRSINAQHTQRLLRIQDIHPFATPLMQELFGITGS
Cytochrome P450 2D6 (Homo sapiens), sequence (P10635 whole entry, looked up): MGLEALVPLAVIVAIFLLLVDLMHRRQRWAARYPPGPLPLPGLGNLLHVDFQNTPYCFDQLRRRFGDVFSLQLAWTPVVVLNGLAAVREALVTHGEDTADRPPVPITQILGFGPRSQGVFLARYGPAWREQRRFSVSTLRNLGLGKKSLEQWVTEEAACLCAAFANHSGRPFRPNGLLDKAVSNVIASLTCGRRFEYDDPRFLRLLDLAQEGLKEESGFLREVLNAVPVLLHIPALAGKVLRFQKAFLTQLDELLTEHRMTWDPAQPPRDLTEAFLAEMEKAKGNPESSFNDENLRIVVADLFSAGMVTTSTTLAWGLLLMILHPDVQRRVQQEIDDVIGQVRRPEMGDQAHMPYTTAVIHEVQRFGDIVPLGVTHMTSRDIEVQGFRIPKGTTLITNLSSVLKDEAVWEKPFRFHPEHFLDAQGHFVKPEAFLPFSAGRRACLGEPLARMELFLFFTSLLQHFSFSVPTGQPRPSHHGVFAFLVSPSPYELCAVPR
Cytochrome P450 2C9 (Homo sapiens), sequence (P11712 whole entry, looked up): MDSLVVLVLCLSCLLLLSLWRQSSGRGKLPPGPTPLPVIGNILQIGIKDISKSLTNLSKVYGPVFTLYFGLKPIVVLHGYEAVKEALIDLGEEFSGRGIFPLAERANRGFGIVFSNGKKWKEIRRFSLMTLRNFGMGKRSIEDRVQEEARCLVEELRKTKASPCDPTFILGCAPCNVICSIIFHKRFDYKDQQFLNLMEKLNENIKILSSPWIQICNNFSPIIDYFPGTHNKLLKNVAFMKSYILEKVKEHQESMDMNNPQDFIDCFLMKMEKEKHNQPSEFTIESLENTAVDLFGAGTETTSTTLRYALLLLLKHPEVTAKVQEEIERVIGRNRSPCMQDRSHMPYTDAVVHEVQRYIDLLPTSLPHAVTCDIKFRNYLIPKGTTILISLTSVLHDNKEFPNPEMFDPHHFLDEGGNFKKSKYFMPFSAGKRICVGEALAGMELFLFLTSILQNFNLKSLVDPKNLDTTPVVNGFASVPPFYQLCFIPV
Cytochrome P450 3A4 (Homo sapiens), sequence (P08684 whole entry, looked up): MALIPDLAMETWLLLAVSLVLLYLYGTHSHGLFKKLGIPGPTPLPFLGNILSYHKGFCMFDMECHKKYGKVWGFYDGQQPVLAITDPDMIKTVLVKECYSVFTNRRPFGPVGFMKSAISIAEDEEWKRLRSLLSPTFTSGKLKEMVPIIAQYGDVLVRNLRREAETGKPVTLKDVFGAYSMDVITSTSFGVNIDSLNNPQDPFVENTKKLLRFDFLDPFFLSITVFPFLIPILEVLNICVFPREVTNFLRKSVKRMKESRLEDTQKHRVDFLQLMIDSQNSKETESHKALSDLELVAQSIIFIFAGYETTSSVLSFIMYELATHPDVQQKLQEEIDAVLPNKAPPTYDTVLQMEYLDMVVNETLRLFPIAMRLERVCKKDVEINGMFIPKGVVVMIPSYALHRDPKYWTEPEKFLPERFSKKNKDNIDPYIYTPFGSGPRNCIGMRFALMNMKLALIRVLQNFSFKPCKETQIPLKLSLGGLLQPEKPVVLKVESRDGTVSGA
Cytochrome P450 2C19 (Homo sapiens), sequence (P33261 whole entry, looked up): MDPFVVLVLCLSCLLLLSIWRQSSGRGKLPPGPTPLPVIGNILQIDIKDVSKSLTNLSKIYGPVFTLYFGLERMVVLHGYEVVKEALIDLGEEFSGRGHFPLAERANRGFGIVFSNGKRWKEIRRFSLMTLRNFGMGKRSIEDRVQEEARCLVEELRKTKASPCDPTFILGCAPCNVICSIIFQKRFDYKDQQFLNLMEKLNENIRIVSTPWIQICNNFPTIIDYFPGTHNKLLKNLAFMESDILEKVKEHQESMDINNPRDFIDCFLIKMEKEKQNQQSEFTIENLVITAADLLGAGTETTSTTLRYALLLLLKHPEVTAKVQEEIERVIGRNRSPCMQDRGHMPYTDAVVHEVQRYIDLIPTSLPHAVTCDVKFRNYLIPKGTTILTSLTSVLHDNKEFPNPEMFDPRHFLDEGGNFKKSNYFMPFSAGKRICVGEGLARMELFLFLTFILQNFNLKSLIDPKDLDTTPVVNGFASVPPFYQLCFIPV
Cytochrome P450 1A2 (Homo sapiens), sequence (P05177 whole entry, looked up): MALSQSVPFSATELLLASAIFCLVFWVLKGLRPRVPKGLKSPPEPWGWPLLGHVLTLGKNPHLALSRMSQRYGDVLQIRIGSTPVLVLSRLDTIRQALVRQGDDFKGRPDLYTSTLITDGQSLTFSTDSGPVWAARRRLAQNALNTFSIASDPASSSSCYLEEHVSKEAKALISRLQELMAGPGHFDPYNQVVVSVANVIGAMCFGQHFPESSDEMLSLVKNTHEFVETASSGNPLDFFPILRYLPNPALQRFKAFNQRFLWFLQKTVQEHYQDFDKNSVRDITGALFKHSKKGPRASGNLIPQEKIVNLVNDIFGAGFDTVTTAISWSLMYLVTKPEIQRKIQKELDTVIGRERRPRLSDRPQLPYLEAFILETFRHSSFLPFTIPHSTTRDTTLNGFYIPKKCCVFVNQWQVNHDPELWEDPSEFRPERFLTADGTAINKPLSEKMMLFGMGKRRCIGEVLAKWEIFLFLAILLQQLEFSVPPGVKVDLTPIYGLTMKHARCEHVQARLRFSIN

`CC1CNCC(C)O1` (stereo not drawn): the Potency result in [1], in test [2], in [3], in test [4], in [5] and in test [6] was “inactive” each time. The Potency entry in [7] is “inactive”.

Turning to `CCCCCCCCCCCCCCCCCO`, the activity change, negative = cytotoxicity in test [1] is 11.2% [at 19 µM]. The caspase-3/7 activation in test [2] is 1.08% [at 19 µM]. Also, the activation in test [3] was 4.62% [at 19 µM]. Also, the activity change, negative = inhibition was -4.81% [at 23.6 µM] in test [4]; -5.64% [at 23.6 µM] in test [5]; -2.94% [at 23.6 µM] in test [6]; 6.84% [at 23.6 µM] in test [8]; 5.95% [at 15.8 µM] in test [7]; 7.87% [at 23.6 µM] in test [9].

With `C=C[C@](C)(O)CC[C@@H]1[C@@]2(C)CCCC(C)(C)[C@@H]2CC[C@@]1(C)O`, the Potency in test [1] is 54.5 µM (active); in [3] it was 9.69 µM (active); in [5], 1 µM (active); in test [6], 3.17 µM (active); in test [8] it was 31.7 µM (active). Besides, in test [2], the Potency entry was “inactive”.

`C[Si](C)O[Si](C)C`: the Potency result in test [1], in test [2], in [3], in [4], in test [5] and in [6] was “inactive” throughout. Besides, the Potency entry in [8], in [7] and in [9] was “inactive” each time.

`CC(C)(C)c1cc(/C=C2\SC(=N)NC2=O)cc(C(C)(C)C)c1O`: the Potency in [1] is 54.5 µM (active); in test [3] it was 30.6 µM (active); in [4] it was 39.9 µM (active); in test [5], 20 µM (active); in test [6], 1.78 µM (active); in test [9], 11.2 µM (active). The Potency entry in test [2] and in test [7] was “inactive” throughout.

For the compound `C=CC(=O)OCC(O)COc1ccccc1` (stereo not drawn), the Potency in test [1] was 61.1 µM (active); in test [5], 35.6 µM (active); in [8] it was 35.6 µM (active). Moreover, the Potency result in [2], in test [3], in [4], in test [7] and in test [9] was “inactive” throughout.

Take `C=C1C(C)(C)[C@@]2(Cl)C(Cl)[C@]1(Cl)C(Cl)(Cl)C2(Cl)Cl` (stereo partly drawn): the Potency in test [1] is 60 µM (active); in [2], 60 µM (active); in [3], 10.7 µM (active); in [4] it was 31.1 µM (active); in test [5], 1.96 µM (active); in test [6], 13.9 µM (active). Further, the Potency was 39.2 µM (active) in test [8], 27 µM (active) in test [7] and 0.985 µM (active) in [9].

`CCO[Si](C)(C)OCC`: the Potency entry in test [1], in test [2], in test [3], in [4], in test [5] and in [6] was “inactive” throughout. Besides, the Potency result in [8], in test [7] and in [9] was “inactive” throughout.

On to `SCCCCCCCCS`, for which the Potency result in test [1], in [2], in [3], in [4], in test [5] and in [6] was “inactive” each time. The Potency entry in test [8], in test [7] and in test [9] was “inactive” throughout.

For `Oc1cc2ccccc2cc1O`, the Potency entry in test [1], in [2], in [3] and in test [7] was “inactive” throughout. Moreover, the figures for the Potency in [5] and in test [8] were 39.9 µM (active) and 31.7 µM (active), respectively.

With `COC(=O)CC(C)CCC=C(C)C` (stereo not drawn), the Potency result in test [1], in test [2], in test [3], in test [4], in [5] and in [6] was “inactive” in each case. The Potency result in test [7] and in test [9] was “inactive” in each case.

For the compound `CCOC(=O)COc1ccc(C)cc1`, the Potency entry in test [1], in [2], in test [3], in test [4], in test [5] and in test [7] was “inactive” throughout. Further, in test [9], the Potency result is “inactive”. Besides, the Potency in test [8] was 39.9 µM (active).

In the case of `O=C1c2c(O)ccc([N+](=O)[O-])c2C(=O)c2c([N+](=O)[O-])ccc(O)c21`, the Potency in [1] is 12.1 µM (active); in test [4], 31.4 µM (active); in test [5], 12.5 µM (active); in test [6], 28 µM (active); in test [8], 7.03 µM (active); in test [9], 12.5 µM (active). Further, the Potency result in test [2], in [3] and in [7] was “inactive” in each case.

In the case of `CCOCOCC`, the Potency entry in test [1], in [2], in test [3], in test [4], in test [5] and in [6] was “inactive” throughout. Further, the Potency result in test [8], in test [7] and in test [9] was “inactive” throughout.

Consider `NCCCCCCNCCCCCCN`, for which the Potency result in test [1], in test [2], in [3], in test [5], in test [6] and in test [8] was “inactive” throughout. In test [7], the Potency result was “inactive”. Also, the Potency in test [4] was 4.94 µM (active); in test [9] it was 3.5 µM (active).

On to `C=CC(C)C#N` (stereo not drawn), for which the Potency entry in [1], in test [2], in test [3], in test [4], in [5] and in test [6] was “inactive” throughout. Besides, the Potency result in [8], in test [7] and in test [9] was “inactive” in each case.

Consider `C[Si](C)(C)Cl`, for which the Potency entry in [1], in test [2], in test [4], in test [5], in test [6] and in test [7] was “inactive” throughout. Moreover, in test [9], the Potency entry was “inactive”.

As for `CCCCCCCCCCCCOC(=O)c1cc(O)c(O)c(O)c1`, the Potency in [1] was 9.65 µM (active) and 7.7 µM (active); in [3], 24.2 µM (active) and 21.7 µM (active); in test [4], 28.2 µM (active) and 31.7 µM (active); in test [5], 25.1 µM (active) and 20 µM (active); in test [6] it was 9.99 µM (active) and 28.3 µM (active); in test [9], 17.8 µM (active) and 20 µM (active). For the same compound, the Potency entry in test [2], in [8] and in [7] was “inactive” each time.

These data come from PubChem BioAssay (Tox21).
